In the supplement of paper PMC8975748:
Structures can show the parent of a compound that is named as a salt. ± gives the standard deviation of the averaged measurements.

Key:
[1] = tested on: Saccharomyces cerevisiae BY4741 SeMeCo community; assay: mean cell size (pixel area) (pixels); higher = larger cells; settings: 10 µM; 24 h; SM minimal medium
Summary of the method: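 Yeast cells were fixed with paraformaldehyde, imaged by automated confocal microscopy and analysed in Harmony to obtain mean cell pixel area per well. They came from a four-plasmid fluorescent Saccharomyces cerevisiae BY4741 community, each plasmid complementing one auxotrophy and carrying a fluorescent marker. Before imaging, 70 µl of culture at OD600 = 0.3 was incubated for 24 h in SM medium in 384-well plates predosed acoustically with drug (final 10 µM). Values are means of 3 replicates. Same SeMeCo high-content imaging drug screen: Selleck FDA-approved drugs at 10 µM, 24 h in SM medium, 384-well plates, 3 replicates.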

[2] = tested on: Saccharomyces cerevisiae BY4741 SeMeCo community; assay: z-score of prototroph abundance vs DMSO median; higher = larger share of this subpopulation than in DMSO controls; settings: 10 µM; 24 h; SM minimal medium; subpopulation (auxotrophy): Prototroph
Summary of the method: (§1)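 Subpopulation abundance was reported as a z-score against the median of vehicle wells. The Saccharomyces cerevisiae BY4741 community, carrying four plasmids that each restored one auxotrophy and encoded a distinct fluorescent protein, was grown 24 h in minimal SM medium in 384-well plates holding library drugs at 10 µM final. Cells were paraformaldehyde-fixed and imaged by automated confocal microscopy, with single-auxotroph fluorescent strains used for thresholds and autofluorescence correction.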

[3] = tested on: Saccharomyces cerevisiae BY4741 SeMeCo community; assay: z-score of subpopulation abundance vs DMSO median, subpopulation auxotrophic for M; higher = larger share of this subpopulation than in DMSO controls; settings: 10 µM; 24 h; SM minimal medium; subpopulation (auxotrophy): M
Summary of the method: as §1

[4] = tested on: Saccharomyces cerevisiae BY4741 SeMeCo community; assay: z-score of subpopulation abundance vs DMSO median, subpopulation auxotrophic for L; higher = larger share of this subpopulation than in DMSO controls; settings: 10 µM; 24 h; SM minimal medium; subpopulation (auxotrophy): L
Summary of the method: as §1

[5] = tested on: Saccharomyces cerevisiae BY4741 SeMeCo community; assay: z-score of subpopulation abundance vs DMSO median, subpopulation auxotrophic for U; higher = larger share of this subpopulation than in DMSO controls; settings: 10 µM; 24 h; SM minimal medium; subpopulation (auxotrophy): U
Summary of the method: as §1

[6] = tested on: Saccharomyces cerevisiae BY4741 SeMeCo community; assay: z-score of subpopulation abundance vs DMSO median, subpopulation auxotrophic for H; higher = larger share of this subpopulation than in DMSO controls; settings: 10 µM; 24 h; SM minimal medium; subpopulation (auxotrophy): H
Summary of the method: as §1

[7] = tested on: Saccharomyces cerevisiae BY4741 SeMeCo community; assay: z-score of subpopulation abundance vs DMSO median, subpopulation auxotrophic for LU; higher = larger share of this subpopulation than in DMSO controls; settings: 10 µM; 24 h; SM minimal medium; subpopulation (auxotrophy): LU
Summary of the method: as §1

[8] = tested on: Saccharomyces cerevisiae BY4741 SeMeCo community; assay: z-score of subpopulation abundance vs DMSO median, subpopulation auxotrophic for HU; higher = larger share of this subpopulation than in DMSO controls; settings: 10 µM; 24 h; SM minimal medium; subpopulation (auxotrophy): HU
Summary of the method: as §1

[9] = tested on: Saccharomyces cerevisiae BY4741 SeMeCo community; assay: z-score of subpopulation abundance vs DMSO median, subpopulation auxotrophic for UM; higher = larger share of this subpopulation than in DMSO controls; settings: 10 µM; 24 h; SM minimal medium; subpopulation (auxotrophy): UM
Summary of the method: as §1

[10] = tested on: Saccharomyces cerevisiae BY4741 SeMeCo community; assay: z-score of subpopulation abundance vs DMSO median, subpopulation auxotrophic for HL; higher = larger share of this subpopulation than in DMSO controls; settings: 10 µM; 24 h; SM minimal medium; subpopulation (auxotrophy): HL
Summary of the method: as §1

[11] = tested on: Saccharomyces cerevisiae BY4741 SeMeCo community; assay: z-score of subpopulation abundance vs DMSO median, subpopulation auxotrophic for HLU; higher = larger share of this subpopulation than in DMSO controls; settings: 10 µM; 24 h; SM minimal medium; subpopulation (auxotrophy): HLU
Summary of the method: as §1

[12] = tested on: Saccharomyces cerevisiae BY4741 SeMeCo community; assay: z-score of subpopulation abundance vs DMSO median, subpopulation auxotrophic for HLM; higher = larger share of this subpopulation than in DMSO controls; settings: 10 µM; 24 h; SM minimal medium; subpopulation (auxotrophy): HLM
Summary of the method: as §1

[13] = tested on: Saccharomyces cerevisiae BY4741 SeMeCo community; assay: z-score of subpopulation abundance vs DMSO median, subpopulation auxotrophic for HUM; higher = larger share of this subpopulation than in DMSO controls; settings: 10 µM; 24 h; SM minimal medium; subpopulation (auxotrophy): HUM
Summary of the method: as §1

[14] = tested on: Saccharomyces cerevisiae BY4741 SeMeCo community; assay: z-score of subpopulation abundance vs DMSO median, subpopulation auxotrophic for LUM; higher = larger share of this subpopulation than in DMSO controls; settings: 10 µM; 24 h; SM minimal medium; subpopulation (auxotrophy): LUM
Summary of the method: as §1

[15] = tested on: Saccharomyces cerevisiae BY4741 SeMeCo community; assay: z-score of subpopulation abundance vs DMSO median, subpopulation auxotrophic for HLUM; higher = larger share of this subpopulation than in DMSO controls; settings: 10 µM; 24 h; SM minimal medium; subpopulation (auxotrophy): HLUM
Summary of the method: as §1

[16] = tested on: Saccharomyces cerevisiae BY4741 SeMeCo community; assay: z-score of subpopulation abundance vs DMSO median, subpopulation auxotrophic for LM; higher = larger share of this subpopulation than in DMSO controls; settings: 10 µM; 24 h; SM minimal medium; subpopulation (auxotrophy): LM
Summary of the method: as §1

[17] = tested on: Saccharomyces cerevisiae BY4741 SeMeCo community; assay: z-score of subpopulation abundance vs DMSO median, subpopulation auxotrophic for HM; higher = larger share of this subpopulation than in DMSO controls; settings: 10 µM; 24 h; SM minimal medium; subpopulation (auxotrophy): HM
Summary of the method: as §1

SMILES	mean cell size [1]	z-score of prototroph abundance [2]	z-score of subpopulation abundance [3]	z-score of subpopulation abundance [4]	z-score of subpopulation abundance [5]	z-score of subpopulation abundance [6]	z-score of subpopulation abundance [7]	z-score of subpopulation abundance [8]	z-score of subpopulation abundance [9]	z-score of subpopulation abundance [10]	z-score of subpopulation abundance [11]	z-score of subpopulation abundance [12]	z-score of subpopulation abundance [13]	z-score of subpopulation abundance [14]	z-score of subpopulation abundance [15]	z-score of subpopulation abundance [16]	z-score of subpopulation abundance [17]
O=C(O)CCCCCCCC(=O)O [Azelaic acid]	12.4 ± 0.2	-0.32	0.44	-0.32	0.62	0.43	1.26	0.63	-0.2	-0.5	0.77	-0.07	0.47	-0.32	1.13	–	–
CO/N=C(\C(=O)N[C@@H]1C(=O)N2C(C(=O)O)=C(COC(C)=O)CS[C@H]12)c1csc(N)n1 [Cefotaxime sodium]	–	-0.43	0.24	-0.14	1.03	-0.66	0.37	-0.11	0.17	-0.46	0.33	0	-0.16	0.05	0.47	1.08	-0.37
O=C1C(=O)c2ccccc2C(O)=C1C1CCC(c2ccc(Cl)cc2)CC1 (configuration not stated) [Atovaquone]	–	-0.82	-0.46	1.54	-0.2	1.46	0.47	0.94	0.03	1.12	1.94	0.84	0.71	1.22	0.68	1.39	0.9
CN[C@@H]1[C@@H](O[C@H]2O[C@H](CO)[C@@H](N)[C@H](O)[C@H]2O)OC2C[C@@H](N)[C@@H](O[C@H]3[C@H](O)[C@@H](O)[C@H](N)C[C@@H]3N)OC2[C@@H]1O (some centres not stated) [Apramycin Sulfate]	–	-0.43	-0.24	-0.01	0.87	-0.41	0.41	-0.09	–	0.24	0.36	0.1	0.37	0.97	1.47	0.1	0.03
CC1=C(C(=O)OCCN(Cc2ccccc2)c2ccccc2)C(c2cccc([N+](=O)[O-])c2)C(P2(=O)OCC(C)(C)CO2)=C(C)N1 (configuration not stated) [Efonidipine]	12.6 ± 0.14	-1.56	0.03	0.97	0.34	1.79	1.04	1.86	0.8	0.79	1.2	1.02	1.54	–	–	–	1.87
CS(=O)(=O)c1ccc([C@@H](O)[C@@H](CF)NC(=O)C(Cl)Cl)cc1 [Florfenicol]	–	0.5	-1.1	-0.16	0.29	-0.98	-0.09	0	-0.38	-0.56	-0.45	-0.4	-0.98	-0.3	-0.14	-0.75	-1.52
COc1cc(NS(=O)(=O)c2ccc(N)cc2)ncn1 [Sulfamonomethoxine]	12.3 ± 0.041	0	-0.64	0	1.19	–	1.01	–	0.65	–	0.33	-0.64	0.06	0.5	0.33	–	–
CCN(CC)CCOC(=O)c1ccc(N)cc1 [Procaine HCl]	12.5 ± 0.25	0.84	-0.44	-0.69	-0.15	-0.47	-0.34	–	-0.8	–	0.02	-0.24	-1.23	0.14	0.26	–	-0.71
COc1ccc2[nH]c([S+]([O-])Cc3ncc(C)c(OC)c3C)nc2c1 (configuration not stated) [Omeprazole]	12.3 ± 0.19	-0.07	-0.74	1.33	-1.23	–	0.12	0.46	-0.94	–	1.91	-0.19	-0.34	0.62	–	–	0.37
CN(C)CCc1c[nH]c2ccc(C[C@H]3COC(=O)N3)cc12 [Zolmitriptan]	12.5 ± 0.18	0.27	-0.23	0.2	-0.08	-0.77	-0.9	-1.01	-0.65	0.28	0.09	-0.12	-0.45	-0.64	0.15	–	–
O=c1[nH]c(=O)n([C@H]2C[C@H](O)[C@@H](CO)O2)cc1/C=C/Br [Brivudine]	–	0.4	0.48	-2.11	0.12	-2.5	-0.22	-0.94	0.16	–	-0.95	-1.12	-0.74	-0.74	-1.13	-1.47	-0.22
N=C(N)NC(=O)c1nc(Cl)c(N)nc1N [Amiloride HCl dihydrate]	–	1.39	3.23	0.68	-3.02	0.83	-3.52	-2.8	-3.7	0.71	-1.34	0.23	-1.45	-1.62	-0.95	2.66	1.29
CCCCc1oc2ccc(NS(C)(=O)=O)cc2c1C(=O)c1ccc(OCCCN(CCCC)CCCC)cc1 [Dronedarone HCl]	12.24 ± 0.057	-0.15	-0.05	0.34	-0.45	1.17	0.61	0.78	-0.63	1.2	2.17	1.9	-0.2	0.59	–	–	1.04
COc1ccc2cc3[n+](cc2c1OC)CCc1cc2c(cc1-3)OCO2 [Berberine chloride]	–	-0.22	0.33	0.44	-0.13	0.04	-0.32	-0.79	-0.09	–	0.27	-0.32	-0.38	-0.34	-0.12	0.14	-0.15
